The source of these data is publication PMC7862700, “An all-to-all approach to the identification of sequence-specific readers for epigenetic DNA modifications on cytosine”.

What all share (assay): DAPPL (digital affinity profiling via proximity ligation, sequencing); 10 mM Tris-HCl pH 7.5, 50 mM NaCl, 1 mM DTT, 4% glycerol, room temperature, 30 min; GST-TFs on glutathione beads, 16-mer random dsDNA library, 0.1% formaldehyde crosslink after washing; high values mean tight binding
One assay addresses T1, FEV (Homo sapiens, UniProt Q99581 1-238).
T1 sequence: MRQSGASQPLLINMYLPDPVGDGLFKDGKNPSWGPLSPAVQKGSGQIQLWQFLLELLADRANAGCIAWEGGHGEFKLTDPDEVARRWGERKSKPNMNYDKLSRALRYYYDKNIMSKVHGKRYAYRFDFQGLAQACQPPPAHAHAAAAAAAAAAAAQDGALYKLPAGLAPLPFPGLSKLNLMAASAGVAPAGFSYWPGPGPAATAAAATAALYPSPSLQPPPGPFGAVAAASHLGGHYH
As to conditions: protein: recombinant; tags: N-terminal GST; dsDNA, one strand shown. In a few lines:
(§1)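 Binding signal is each hexamer's read frequency for a factor divided by its frequency in the tag-only sample. The factors were GST-fused human transcription factors from yeast, captured on glutathione beads, DNA-barcoded and pooled with that sample. Pools were incubated with 200 nmole of a random double-stranded 16-mer DNA library in Tris/NaCl/DTT/glycerol buffer at room temperature for 30 min, then washed, crosslinked with 0.1% formaldehyde, proximity-ligated with BsaI/T4 ligase (1 h, 37 °C), PCR-amplified and sequenced on an Illumina NextSeq500.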

In a further assay the target is ETV5 (Homo sapiens, UniProt P41161 1-510). As to conditions: protein: recombinant; tags: N-terminal GST; dsDNA, one strand shown. In a few lines:
as §1

For a further assay, the target named is HSF1 (Homo sapiens, UniProt Q00613 1-529). As to conditions: protein: recombinant; tags: N-terminal GST; chain copies: 3; dsDNA, one strand shown. In a few lines:
as §1

For the next assay, the target named is T2, SPIC (Homo sapiens, UniProt Q8N5J4 1-248).
T2 sequence: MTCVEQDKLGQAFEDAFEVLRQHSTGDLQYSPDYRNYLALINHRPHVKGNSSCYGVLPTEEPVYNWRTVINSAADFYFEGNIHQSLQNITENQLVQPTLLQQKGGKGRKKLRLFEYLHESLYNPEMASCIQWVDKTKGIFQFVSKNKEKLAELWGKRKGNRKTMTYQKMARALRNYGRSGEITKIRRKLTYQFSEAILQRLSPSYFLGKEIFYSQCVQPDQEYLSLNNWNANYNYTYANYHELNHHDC
As to conditions: protein: recombinant; tags: N-terminal GST; dsDNA, one strand shown. In a few lines: as §1

A further assay concerns the target ELF4 (Homo sapiens, UniProt Q99607 1-663). As to conditions: protein: recombinant; tags: N-terminal GST; dsDNA, one strand shown. The method in brief:
as §1

In another assay the target is T3, ELK4 (Homo sapiens, UniProt P28324-2 1-405).
T3 sequence: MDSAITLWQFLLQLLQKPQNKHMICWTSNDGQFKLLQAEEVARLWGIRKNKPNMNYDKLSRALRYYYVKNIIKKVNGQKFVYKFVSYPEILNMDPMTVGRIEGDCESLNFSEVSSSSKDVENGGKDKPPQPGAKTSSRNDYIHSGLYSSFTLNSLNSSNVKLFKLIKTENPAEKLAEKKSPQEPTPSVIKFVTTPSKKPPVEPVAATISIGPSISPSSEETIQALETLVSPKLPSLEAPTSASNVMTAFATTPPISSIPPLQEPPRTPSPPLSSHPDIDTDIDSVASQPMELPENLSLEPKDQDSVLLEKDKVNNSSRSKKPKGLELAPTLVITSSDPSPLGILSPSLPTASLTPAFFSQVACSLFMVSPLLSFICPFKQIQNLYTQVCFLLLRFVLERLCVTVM
Particulars: protein: recombinant; tags: N-terminal GST; dsDNA, one strand shown. In a few lines:
as §1

In the next assay the target is T4, ETV2 (Homo sapiens, UniProt O00321 1-342).
T4 sequence: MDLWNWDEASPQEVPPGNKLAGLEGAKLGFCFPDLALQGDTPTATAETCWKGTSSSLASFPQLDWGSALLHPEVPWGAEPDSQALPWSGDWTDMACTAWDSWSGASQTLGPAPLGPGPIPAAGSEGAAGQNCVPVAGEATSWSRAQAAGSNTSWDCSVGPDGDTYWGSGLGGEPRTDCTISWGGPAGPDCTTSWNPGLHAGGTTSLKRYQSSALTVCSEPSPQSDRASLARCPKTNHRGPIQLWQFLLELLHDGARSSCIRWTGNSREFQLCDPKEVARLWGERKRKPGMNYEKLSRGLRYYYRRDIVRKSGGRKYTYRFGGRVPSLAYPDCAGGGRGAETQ
As to conditions: protein: recombinant; tags: N-terminal GST; dsDNA, one strand shown. In a few lines: as §1

In the next assay the target is T5, ELF3 (Homo sapiens, UniProt P78545 1-371).
T5 sequence: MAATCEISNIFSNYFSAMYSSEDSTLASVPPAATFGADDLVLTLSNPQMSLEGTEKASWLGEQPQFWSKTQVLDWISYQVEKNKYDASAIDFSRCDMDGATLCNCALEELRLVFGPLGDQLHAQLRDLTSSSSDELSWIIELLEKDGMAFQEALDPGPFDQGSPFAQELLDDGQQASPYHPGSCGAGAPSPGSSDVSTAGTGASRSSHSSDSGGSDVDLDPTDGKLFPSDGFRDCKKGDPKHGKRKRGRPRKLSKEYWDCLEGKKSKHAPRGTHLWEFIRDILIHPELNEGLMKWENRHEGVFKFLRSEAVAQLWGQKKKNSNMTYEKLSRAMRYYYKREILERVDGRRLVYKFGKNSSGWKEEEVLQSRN
As to conditions: protein: recombinant; tags: N-terminal GST; dsDNA, one strand shown. The method in brief:
as §1

The next assay addresses CRX (Homo sapiens, UniProt O43186 1-299). As to conditions: protein: recombinant; tags: N-terminal GST; dsDNA, one strand shown. In a few lines:
as §1

A further assay deals with ETV1 (Homo sapiens, UniProt P50549 1-477). As to conditions: protein: recombinant; tags: N-terminal GST; dsDNA, one strand shown. In a few lines: as §1
The target in the next assay is T6, ERF (Homo sapiens, UniProt P50548 1-548).
T6 sequence: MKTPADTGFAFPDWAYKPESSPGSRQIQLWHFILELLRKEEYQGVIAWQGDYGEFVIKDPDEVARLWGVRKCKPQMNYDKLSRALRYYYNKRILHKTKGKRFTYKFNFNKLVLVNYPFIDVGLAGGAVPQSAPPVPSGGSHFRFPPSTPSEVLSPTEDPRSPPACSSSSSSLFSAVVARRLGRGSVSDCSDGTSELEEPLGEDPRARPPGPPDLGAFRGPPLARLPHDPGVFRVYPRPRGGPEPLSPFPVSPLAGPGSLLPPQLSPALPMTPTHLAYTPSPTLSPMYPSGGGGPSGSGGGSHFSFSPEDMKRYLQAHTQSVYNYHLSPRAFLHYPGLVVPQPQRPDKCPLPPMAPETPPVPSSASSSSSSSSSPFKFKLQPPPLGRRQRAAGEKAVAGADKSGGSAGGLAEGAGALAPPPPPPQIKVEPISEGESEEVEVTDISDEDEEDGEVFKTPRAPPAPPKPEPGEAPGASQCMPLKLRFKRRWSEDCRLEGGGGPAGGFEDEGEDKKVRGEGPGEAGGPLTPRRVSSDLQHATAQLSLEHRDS
Particulars: protein: recombinant; tags: N-terminal GST; dsDNA, one strand shown. In a few lines:
as §1

The next assay has as its target T7, ETV3L (Homo sapiens, UniProt Q6ZN32 1-361).
T7 sequence: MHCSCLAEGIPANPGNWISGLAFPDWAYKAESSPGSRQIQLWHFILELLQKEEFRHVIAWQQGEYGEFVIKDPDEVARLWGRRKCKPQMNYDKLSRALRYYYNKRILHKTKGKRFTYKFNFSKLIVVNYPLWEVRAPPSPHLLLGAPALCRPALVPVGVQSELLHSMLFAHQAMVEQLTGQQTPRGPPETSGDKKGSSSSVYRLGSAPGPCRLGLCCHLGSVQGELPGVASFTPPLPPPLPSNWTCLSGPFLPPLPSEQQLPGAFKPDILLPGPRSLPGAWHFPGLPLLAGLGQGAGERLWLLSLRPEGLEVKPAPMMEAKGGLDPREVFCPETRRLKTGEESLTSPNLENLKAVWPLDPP
Particulars: protein: recombinant; tags: N-terminal GST; dsDNA, one strand shown. In a few lines: as §1

Another assay deals with T8, ETS2 (Homo sapiens, UniProt P15036 1-469).
T8 sequence: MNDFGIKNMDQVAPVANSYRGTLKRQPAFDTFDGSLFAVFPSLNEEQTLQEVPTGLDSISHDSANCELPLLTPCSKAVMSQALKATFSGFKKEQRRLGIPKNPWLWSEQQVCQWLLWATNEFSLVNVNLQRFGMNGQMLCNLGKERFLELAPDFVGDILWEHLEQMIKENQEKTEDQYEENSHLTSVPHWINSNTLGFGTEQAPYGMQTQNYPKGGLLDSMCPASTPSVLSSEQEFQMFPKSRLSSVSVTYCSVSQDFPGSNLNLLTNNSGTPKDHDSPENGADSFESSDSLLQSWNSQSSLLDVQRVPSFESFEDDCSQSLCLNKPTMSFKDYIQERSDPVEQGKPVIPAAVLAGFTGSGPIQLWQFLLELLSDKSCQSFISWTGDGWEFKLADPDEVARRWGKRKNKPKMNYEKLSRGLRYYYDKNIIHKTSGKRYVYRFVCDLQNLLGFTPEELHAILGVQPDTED
As to conditions: protein: recombinant; tags: N-terminal GST; dsDNA, one strand shown. The method in brief:
as §1

In another assay the target is T9, SPDEF (Homo sapiens, UniProt O95238 1-335).
T9 sequence: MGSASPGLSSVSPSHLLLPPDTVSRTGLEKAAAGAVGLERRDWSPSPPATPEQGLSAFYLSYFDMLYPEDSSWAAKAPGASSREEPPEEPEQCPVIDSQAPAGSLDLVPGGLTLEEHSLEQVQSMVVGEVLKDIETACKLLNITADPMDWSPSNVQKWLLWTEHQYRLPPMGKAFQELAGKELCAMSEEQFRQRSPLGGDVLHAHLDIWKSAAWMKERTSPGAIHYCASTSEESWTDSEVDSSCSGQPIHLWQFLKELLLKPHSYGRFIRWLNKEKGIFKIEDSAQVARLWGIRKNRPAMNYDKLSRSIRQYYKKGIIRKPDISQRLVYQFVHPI
As to conditions: protein: recombinant; tags: N-terminal GST; dsDNA, one strand shown. The method in brief: as §1

The target of a further assay is T10, ETV7 (Homo sapiens, UniProt Q9Y603 1-341).
T10 sequence: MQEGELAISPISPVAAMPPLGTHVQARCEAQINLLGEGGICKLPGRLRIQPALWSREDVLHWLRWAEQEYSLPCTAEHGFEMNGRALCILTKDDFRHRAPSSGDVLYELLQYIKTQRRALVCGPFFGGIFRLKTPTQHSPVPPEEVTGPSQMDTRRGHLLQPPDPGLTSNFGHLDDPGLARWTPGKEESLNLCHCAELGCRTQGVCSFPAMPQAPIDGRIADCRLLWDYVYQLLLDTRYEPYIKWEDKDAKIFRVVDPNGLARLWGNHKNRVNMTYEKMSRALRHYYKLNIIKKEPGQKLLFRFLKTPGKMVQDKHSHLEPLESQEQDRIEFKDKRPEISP
Particulars: protein: recombinant; tags: N-terminal GST; dsDNA, one strand shown. In a few lines:
as §1

The next assay addresses T11, ELF5 (Homo sapiens, UniProt Q9UKW6-2 1-255).
T11 sequence: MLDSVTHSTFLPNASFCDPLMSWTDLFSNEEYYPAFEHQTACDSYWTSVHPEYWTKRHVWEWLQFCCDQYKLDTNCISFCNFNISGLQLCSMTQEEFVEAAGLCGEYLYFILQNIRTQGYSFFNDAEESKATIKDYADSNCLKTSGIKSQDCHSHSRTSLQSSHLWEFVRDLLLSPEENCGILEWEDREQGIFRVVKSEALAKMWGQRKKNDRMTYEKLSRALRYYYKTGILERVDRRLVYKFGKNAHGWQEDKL
As to conditions: protein: recombinant; tags: N-terminal GST; dsDNA, one strand shown. In a few lines: as §1

The target of a further assay is T12, ETV3 (Homo sapiens, UniProt P41162-2 1-143).
T12 sequence: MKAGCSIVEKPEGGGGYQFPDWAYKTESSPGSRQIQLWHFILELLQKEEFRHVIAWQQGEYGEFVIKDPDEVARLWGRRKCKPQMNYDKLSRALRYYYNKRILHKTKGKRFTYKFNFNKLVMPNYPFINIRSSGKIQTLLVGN
Particulars: protein: recombinant; tags: N-terminal GST; dsDNA, one strand shown. The method in brief:
as §1

A further assay deals with ETV6 (Homo sapiens, UniProt P41212 1-452). Particulars: protein: recombinant; tags: N-terminal GST; dsDNA, one strand shown. The method in brief:
as §1

Sequence of ELF4 (Q99607 whole entry): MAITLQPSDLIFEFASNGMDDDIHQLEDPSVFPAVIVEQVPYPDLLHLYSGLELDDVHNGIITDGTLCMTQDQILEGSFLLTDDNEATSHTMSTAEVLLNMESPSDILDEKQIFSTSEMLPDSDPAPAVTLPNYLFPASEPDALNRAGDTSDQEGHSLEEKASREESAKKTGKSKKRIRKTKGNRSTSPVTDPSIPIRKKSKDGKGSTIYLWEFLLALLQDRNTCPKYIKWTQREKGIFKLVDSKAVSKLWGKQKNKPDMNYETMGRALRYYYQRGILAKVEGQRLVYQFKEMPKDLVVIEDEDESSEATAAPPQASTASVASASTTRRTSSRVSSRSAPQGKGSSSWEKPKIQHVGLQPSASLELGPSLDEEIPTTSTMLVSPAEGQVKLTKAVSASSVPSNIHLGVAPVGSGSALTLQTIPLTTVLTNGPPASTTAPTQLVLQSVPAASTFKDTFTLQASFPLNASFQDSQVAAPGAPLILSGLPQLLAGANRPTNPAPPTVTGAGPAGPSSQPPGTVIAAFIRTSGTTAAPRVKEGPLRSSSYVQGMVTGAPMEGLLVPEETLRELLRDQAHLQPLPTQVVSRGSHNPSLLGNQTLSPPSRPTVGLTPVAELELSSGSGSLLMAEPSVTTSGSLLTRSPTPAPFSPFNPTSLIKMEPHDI
Sequence of HSF1 (Q00613 whole entry): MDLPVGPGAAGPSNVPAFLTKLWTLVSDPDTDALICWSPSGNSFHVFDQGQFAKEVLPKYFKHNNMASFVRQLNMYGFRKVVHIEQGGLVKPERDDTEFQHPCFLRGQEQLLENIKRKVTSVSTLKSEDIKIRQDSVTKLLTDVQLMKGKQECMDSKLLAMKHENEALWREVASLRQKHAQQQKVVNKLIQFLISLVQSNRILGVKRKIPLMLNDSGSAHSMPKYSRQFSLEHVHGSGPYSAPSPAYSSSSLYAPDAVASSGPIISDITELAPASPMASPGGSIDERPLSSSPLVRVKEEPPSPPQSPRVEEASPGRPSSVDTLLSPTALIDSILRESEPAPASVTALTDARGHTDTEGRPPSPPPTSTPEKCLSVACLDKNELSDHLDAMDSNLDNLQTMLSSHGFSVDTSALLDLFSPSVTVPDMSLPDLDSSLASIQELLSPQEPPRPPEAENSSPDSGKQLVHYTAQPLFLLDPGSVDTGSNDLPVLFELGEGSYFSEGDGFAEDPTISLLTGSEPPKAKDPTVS
Sequence of CRX (O43186 whole entry): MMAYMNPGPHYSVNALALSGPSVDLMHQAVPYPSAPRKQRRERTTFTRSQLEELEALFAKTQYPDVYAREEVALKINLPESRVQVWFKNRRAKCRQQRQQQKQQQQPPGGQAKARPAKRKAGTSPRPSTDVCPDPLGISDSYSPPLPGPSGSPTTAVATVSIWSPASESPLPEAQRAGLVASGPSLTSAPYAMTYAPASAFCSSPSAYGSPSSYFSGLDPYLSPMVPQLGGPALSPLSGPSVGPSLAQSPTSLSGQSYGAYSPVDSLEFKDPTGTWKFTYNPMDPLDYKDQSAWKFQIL
Sequence of ETV1 (P50549 whole entry): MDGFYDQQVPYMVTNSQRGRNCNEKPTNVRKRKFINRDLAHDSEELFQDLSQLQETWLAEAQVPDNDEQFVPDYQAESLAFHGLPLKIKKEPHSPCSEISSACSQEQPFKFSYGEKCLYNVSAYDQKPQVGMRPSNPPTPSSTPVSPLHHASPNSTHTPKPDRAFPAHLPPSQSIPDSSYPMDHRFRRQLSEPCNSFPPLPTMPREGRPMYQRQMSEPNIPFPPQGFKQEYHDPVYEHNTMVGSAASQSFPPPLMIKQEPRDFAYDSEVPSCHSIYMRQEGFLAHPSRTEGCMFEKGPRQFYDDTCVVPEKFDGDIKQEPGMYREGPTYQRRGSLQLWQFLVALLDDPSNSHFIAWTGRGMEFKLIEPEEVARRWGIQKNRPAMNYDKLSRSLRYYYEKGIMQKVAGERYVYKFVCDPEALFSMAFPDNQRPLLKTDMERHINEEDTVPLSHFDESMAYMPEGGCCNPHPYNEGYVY
Sequence of ETV6 (P41212 whole entry): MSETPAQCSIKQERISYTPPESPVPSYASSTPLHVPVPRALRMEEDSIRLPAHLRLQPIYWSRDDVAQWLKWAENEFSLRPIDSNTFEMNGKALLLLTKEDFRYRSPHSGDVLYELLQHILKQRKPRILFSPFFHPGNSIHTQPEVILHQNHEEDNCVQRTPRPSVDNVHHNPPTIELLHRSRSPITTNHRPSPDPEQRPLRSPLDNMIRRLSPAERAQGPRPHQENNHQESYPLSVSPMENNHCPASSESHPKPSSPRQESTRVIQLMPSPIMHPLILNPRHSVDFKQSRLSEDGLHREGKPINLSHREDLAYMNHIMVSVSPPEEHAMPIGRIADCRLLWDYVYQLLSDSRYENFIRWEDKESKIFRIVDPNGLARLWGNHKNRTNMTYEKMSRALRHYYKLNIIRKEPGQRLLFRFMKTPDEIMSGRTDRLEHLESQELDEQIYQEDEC
Sequence of ETV5 (P41161 whole entry): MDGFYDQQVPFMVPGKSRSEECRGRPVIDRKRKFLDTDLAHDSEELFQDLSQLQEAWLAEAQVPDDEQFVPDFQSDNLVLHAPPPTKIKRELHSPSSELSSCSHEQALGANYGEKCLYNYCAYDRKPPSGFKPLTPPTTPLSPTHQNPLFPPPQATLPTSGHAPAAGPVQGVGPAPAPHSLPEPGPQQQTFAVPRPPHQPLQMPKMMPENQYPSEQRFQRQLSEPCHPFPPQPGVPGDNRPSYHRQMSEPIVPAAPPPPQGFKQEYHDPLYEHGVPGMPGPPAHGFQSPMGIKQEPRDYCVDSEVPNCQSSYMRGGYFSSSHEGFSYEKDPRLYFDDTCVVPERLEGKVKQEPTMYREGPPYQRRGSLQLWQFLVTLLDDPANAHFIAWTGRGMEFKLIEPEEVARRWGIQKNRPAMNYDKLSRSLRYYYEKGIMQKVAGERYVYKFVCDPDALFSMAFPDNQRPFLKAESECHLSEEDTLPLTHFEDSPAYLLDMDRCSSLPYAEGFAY

In the case of TCTAAT, the binding signal is 1.16 fold enrichment (6-mer frequency, TF over GST control) with FEV; 1.17 fold enrichment (6-mer frequency, TF over GST control) in the assay with ETV5; 1.73 fold enrichment (6-mer frequency, TF over GST control) with HSF1; 1.26 fold enrichment (6-mer frequency, TF over GST control) with SPIC; 1.21 fold enrichment (6-mer frequency, TF over GST control) in the assay with ELF4; 1.18 fold enrichment (6-mer frequency, TF over GST control) with ELK4. Moreover, the binding signal with ETV2 was 1.22 fold enrichment (6-mer frequency, TF over GST control); in the assay with ELF3 it was 1.16 fold enrichment (6-mer frequency, TF over GST control); in the assay with CRX, 2.37 fold enrichment (6-mer frequency, TF over GST control); in the assay with ETV1, 1.26 fold enrichment (6-mer frequency, TF over GST control); with ERF, 1.26 fold enrichment (6-mer frequency, TF over GST control); with ETV3L, 1.14 fold enrichment (6-mer frequency, TF over GST control). For the same sequence, the binding signal in the assay with ETS2 was 1.21 fold enrichment (6-mer frequency, TF over GST control); with SPDEF, 1.21 fold enrichment (6-mer frequency, TF over GST control); with ETV7, 1.07 fold enrichment (6-mer frequency, TF over GST control); with ELF5 it was 1.11 fold enrichment (6-mer frequency, TF over GST control); in the assay with ETV3 it was 1.05 fold enrichment (6-mer frequency, TF over GST control); with ETV6, 1.2 fold enrichment (6-mer frequency, TF over GST control).
